# Source: PubChem
# TR SRC2 fluor cs: Total Fluorescence Counterscreen for Inhibitors of the Interaction of Thyroid Hormone Receptor and Steroid Receptor Coregulator 2 | TRb/SRC2 Texas Red total fluorescence interference | Potency, µM (series often up to 106 µM), for the others: at the highest dose fluorescence change, negative = quenching | actives 0.29% (n = 280,000) | AID 1479, 2009; active = well fitted curve in either direction with a large enough effect; inconclusive = small, poorly fitted or top-dose-only effect
#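 Flags fluorescent or light-absorbing compounds by total fluorescence, S + 2P, at 555 nm excitation and 632 nm emission. Mixture: 20 nM Texas Red SRC2 peptide, 0.6 uM human TRb LBD, 1 uM T3, 5% DMSO; compound exposure 5 h at ambient temperature.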
# TRb-SRC2 inh: qHTS for Inhibitors of the Interaction of Thyroid Hormone Receptor and Steroid Receptor Coregulator 2; Potency, µM (titrated, usually from 106 µM), for inactives: at the top dose activity change, negative = inhibition, hits mostly inhibitors; actives 0.065% (n = 280,000); TRbeta-SRC2 peptide binding, fluorescence polarization; receptor liganded with 1 µM T3; AID 1469, 2008;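 also: plate controls were bound peptide for no effect and peptide without receptor for full effect; nearly all actives have a fitted effect of over 50% in size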
# Target sequence (P10828 whole entry, looked up): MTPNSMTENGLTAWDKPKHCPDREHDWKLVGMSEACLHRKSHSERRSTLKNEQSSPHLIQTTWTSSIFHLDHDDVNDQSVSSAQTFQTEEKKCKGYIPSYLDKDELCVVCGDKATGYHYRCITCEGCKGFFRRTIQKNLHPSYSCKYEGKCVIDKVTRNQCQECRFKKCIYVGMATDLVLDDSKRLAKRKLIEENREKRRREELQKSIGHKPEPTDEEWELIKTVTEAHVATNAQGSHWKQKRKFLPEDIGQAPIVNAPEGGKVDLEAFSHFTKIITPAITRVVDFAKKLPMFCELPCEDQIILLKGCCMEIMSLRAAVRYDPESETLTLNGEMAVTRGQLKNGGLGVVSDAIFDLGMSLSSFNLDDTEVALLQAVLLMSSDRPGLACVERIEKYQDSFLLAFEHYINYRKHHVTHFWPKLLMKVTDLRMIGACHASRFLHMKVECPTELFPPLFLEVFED
#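 Polarization signal, normalized between peptide-alone and full complex controls, measured compound effects on T3-liganded human TRb LBD (0.6 uM) binding 20 nM Texas Red SRC2 peptide after 5 hr.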
# Tau fluor cs: Counterscreen qHTS for Inhibitors of Tau Fibril Formation, Fluorescence Polarization | AID 1463, 2008 | tau K18 P301L Alexa594 fluorescence, heparin fibrillization | actives 0.93% (n = 280,000) | Potency, µM (top dose mostly 57.7 µM), for inactives: top-dose activity change, negative = decrease; also: nearly all actives have a fitted effect of over 55% in size
#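 Human tau K18 P301L (15 uM unlabeled, 0.24 uM Alexa 594-labeled) in 100 mM sodium acetate pH 7 with 20 uM heparin, 6 hr at 37 C. ThT 30 uM added, 1 hr ambient; Alexa 594 FP and total fluorescence read at 555/632 nm.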
# Tau FP inhib: qHTS for Inhibitors of Tau Fibril Formation, Fluorescence Polarization; K18 P301L tau heparin fibrillization, Alexa594 FP, 6 h; Potency, µM (series often up to 57.7 µM), for the others: at the top dose activity, negative = inhibition, most hits filed as inhibitors; actives 0.39% (n = 280,000); AID 1468, 2008; also: nearly all actives have a fitted effect of over 55% in size
# Target sequence (P10636 561-689 P618L limits assumed): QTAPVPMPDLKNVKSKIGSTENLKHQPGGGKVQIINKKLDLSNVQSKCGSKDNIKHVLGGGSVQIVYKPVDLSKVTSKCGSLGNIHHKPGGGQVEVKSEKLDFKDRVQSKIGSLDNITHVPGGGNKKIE
#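 FP of Alexa 594-tau after heparin (20 uM) induction. Substrate: human K18 P301L, 15 uM unlabeled, 0.24 uM labeled. Buffer 100 mM sodium acetate pH 7. 6 hr, 37 C.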
# Tau ThT inhib: qHTS for Inhibitors of Tau Fibril Formation, Thioflavin T Binding | Microtubule-associated protein tau (Homo sapiens), P10636 | Potency, µM (series often up to 57.4 µM), for the others: at the top dose activity, negative = inhibition, usual class: inhibitors | recombinant tau K18 P301L (four-repeat tau fragment), heparin-induced fibrillization, ThT fluorescence | actives 2.1% (n = 270,000); also: nearly all actives have a fitted effect of over 55% in size
#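 Recombinant human tau K18 fragment […] carrying P301L, 15 uM unlabeled plus 0.24 uM Alexa 594-labeled, was fibrillized with 20 uM heparin in 100 mM sodium acetate pH 7 for 6 hr at 37 C; 30 uM ThT fluorescence read after 1 hr.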
# * hit, by the source's call; ? = inconclusive; nt = not tested or not shown; [ ] = dose if it differs, or a comment. An excerpt weighted towards active compounds, which were near 3.1% of everything screened. Unless noted, calls follow the shape of the dose curve; as a rule, active = well fitted curve in the direction sought with a large enough effect; inconclusive = small, poorly fitted or top-dose-only effect, or another doubt; inactive = no such curve, though single readings can be large; an effect the other way counts as inactive or inconclusive. Unless noted, % is scaled to controls: 0 for no effect and ±100 for the full control effect; potency is read from the fitted curve at half-maximal effect.
SMILES,TR SRC2 fluor cs,TRb-SRC2 inh,Tau fluor cs,Tau FP inhib,Tau ThT inhib
COc1ccc2oc(=O)c(-c3nnc(-c4ccc(C)cc4)o3)cc2c1,20µM*[quencher],-17%[53 µM],1%,-8%,-8%
CCOCCCNC(=O)C1CCN(c2nc3ccc(Cl)cc3[nH]2)CC1,-3%,-4%,-5%,4%,-7%
Cc1ccccc1N=C/C=C1\N(C)c2ccccc2C1(C)C,45µM*[fluorescent],?,19%,10%,?
Oc1ccc(Nc2nc(-c3ccc(Cl)cc3)cs2)cc1,-23%,-1%,7.9µM*[quencher],?,4µM*
Cc1[nH]c2ccccc2c1/C=N/Nc1ccc([N+](=O)[O-])cc1S(=O)(=O)Nc1ccc(Cl)cc1,-1%,-18%,3.2µM*[quencher],2%,3.2µM*
O=C1CSC2=NCN(c3ccc4c(c3)OCO4)CN12,0%,-8%,-30%,7%,?
CCc1cc(C(=O)O)c(NC(=O)/C=C/c2ccc(OC)cc2)s1,-9%,8%,?,-2%,13µM*
Cc1ccc2c(c1)N(C(=O)N1CCC(C(=O)NC3CCCCCC3)CC1)CC(C)O2 (stereo not given),3%,-2%,10µM*[quencher],8%,?
COc1ccc(-c2csc(Nc3ccc(S(N)(=O)=O)cc3)n2)cc1,-4%,2%,13µM*[quencher],?,?
CC12C=C(/C=C/c3ccc(C(F)(F)F)cc3)C(C)(C1)C(c1ccc(C(F)(F)F)cc1)CC2=O (stereo not given),1%[11.2 µM],10%[11.2 µM],-22%[11.6 µM],4%[11.6 µM],-13%[11.5 µM]
CNc1ccccc(-c2ccc3cc4c(cc3n2)OCO4)c1=O,-5%,-3%,?,-14%,5µM*
Cc1c(CC(=O)N2CCCCC2)c(=O)oc2c(C)c3occ(C(C)(C)C)c3cc12,0%,-7%,-10%,7%,?
COc1cc(C2C(C(=O)Nc3ccccc3)=C(C)Nc3nnnn32)cc(OC)c1OC (stereo not given),-1%,-12%,-11%,-8%,-5%
O=C1/C(=C/c2cccnc2)SC(=S)N1CC1CCCO1 (stereo not given),-2%,2%,-8%,-4%,-17%
CC1(C)SC2[C@@H](N=CN3CCCCCC3)C(=O)N2[C@H]1C(=O)O (stereo not given in full),0%,-2%,nt,nt,nt
O=[N+]([O-])c1cc(/C=N/O)ccc1N1CCCC1,-7%,-1%,-9%,-3%,?
COc1ccc(C2=CC(=O)C=CC2=O)cc1,-2%,0%,?,35µM*,14µM*
CCCCCCCCCCCC[N+](C)(C)[O-],-4%[201 µM],2%[201 µM],nt,nt,nt
Cc1ccc2[nH]c3c(N4CCOCC4)ncnc3c2c1,-3%,8%,-23%,-10%,-18%
COc1ccc(/C=C2\SC(=S)N(C(C(=O)O)c3ccccc3)C2=O)c(OC)c1 (stereo not given),-4%,1%,-11%,-11%,13µM*
CCOC(=O)CN=C1CC(C)(C)CC2=C1Sc1ncnc(N(C)C)c1N2,3%,-13%,?,-19%,16µM*
CC(=O)N1CCN(c2ccc(NC(=O)c3ccc(N4CCCC4)c([N+](=O)[O-])c3)cc2Cl)CC1,-1%,-10%,?,-6%,4µM*
O=C(Cn1c(=O)nc(-c2ccccc2)c2ccccc21)NCc1ccc(F)cc1,-2%,-1%,-8%,-6%,1%
Cc1cc(N2CCN(C)CC2)nc2ccc(NC(=O)Nc3ccccc3)cc12,-3%,3%,18µM*[quencher],?,?
Cc1cc(O)c(C(c2ccccc2)N2CCN(c3ccc(F)cc3)CC2)c(=O)n1Cc1ccco1 (stereo not given),-1%,-1%,-7%,-14%,?
SMILES,TR SRC2 fluor cs,TRb-SRC2 inh,Tau fluor cs,Tau FP inhib,Tau ThT inhib
C(=N\c1c(-c2ccccc2)nc2n1CCS2)/c1ccccc1,-1%,-12%,?,?,22µM*
CC(C)C(=O)Nc1ccc(NC(=S)NC(=O)c2ccc([N+](=O)[O-])cc2)cc1,0%,-7%,-28%,-2%,7.1µM*
CC(=O)N1CCc2cc(S(=O)(=O)CCC(=O)Nc3ccc(C)cc3Br)ccc21,1%,-6%,-4%,-5%,-8%
CCOc1cc(/C=C2\SC(=O)N(CC(=O)Nc3ccccc3F)C2=O)cc([N+](=O)[O-])c1O,-3%,-1%,?,5%,7.9µM*
CC[n+]1c(/C=C/c2ccc(N(C)C)cc2)ccc2ccccc21,-3%,-11%,-7%,5%,3%
Nn1cnnc1N/N=C/c1cc(Br)cc(Br)c1O,1%,-7%,?,-10%,14µM*
COc1cc(/C=C2\SC(=O)N(c3ccccc3Cl)C2=O)cc([N+](=O)[O-])c1O,-10%,6%,16µM*[quencher],-11%,4µM*
CCN1CCSc2ccc(C(=O)NC(C)c3ccccc3)cc21 (stereo not given),-2%,-10%,?,3%,-13%
CC(C)CCNC(=O)c1c[nH]c2ccc(S(=O)(=O)Nc3cccc(C(F)(F)F)c3)cc2c1=O,1%,0%,?,14µM*,6%
Cc1cc(C)cc(NC(=O)CSc2oc(-c3cccs3)nc2S(=O)(=O)c2ccccc2)c1,-2%,3%,?,?,-6%
Cc1ccc(N=Nc2c(N)nn3c(C)cc(C)nc23)cc1,-8%,-8%,-14%,0%,?
Cc1nnc(N/N=C/c2ccccc2O)n1N,2%,7%,-12%,?,?
COc1cccc2c1C(=O)c1c(O)c3c(c(O)c1C2=O)C[C@@](O)(C(=O)CO)C[C@@H]3O[C@@H]1C[C@H](N)[C@H](O)[C@H](C)O1,45µM*[fluorescent],25µM*,10%,?,13µM*
CCN1C(=O)C=CC1=O,0%,1%,5%,?,-2%
O=C(/C=C/c1cccs1)c1ccc([N+](=O)[O-])cc1,-3%,-4%,-16%,12%,?
Cc1ccc(-c2[nH]nc(N)c2N=Nc2cccc(Cl)c2C)cc1,-2%,3%,6.3µM*[quencher],?,13µM*
COc1ccc(OC)c(C2OCCC=CC2C)c1 (stereo not given),-1%[11.2 µM],6%[11.2 µM],-2%[11.6 µM],-5%[11.6 µM],-3%[11.5 µM]
